Screening data deposited in PubChem by several laboratories.
Shown are actives, neighbours in structure and some others; about 1.2% of the full set was active somewhere.
RecA splice inh – blocks M. tuberculosis RecA intein splicing; inhibition, % (test concentration not listed); cell-free RecA intein splicing, fluorescence; AID 2221; 0.75% of 290,000 active; in the data active = inhibition above about 30%;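 also: 0% = vehicle wells and 100% = reference inhibitor control wells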
Target sequence (P9WHJ3 whole entry, looked up, canonical isoform): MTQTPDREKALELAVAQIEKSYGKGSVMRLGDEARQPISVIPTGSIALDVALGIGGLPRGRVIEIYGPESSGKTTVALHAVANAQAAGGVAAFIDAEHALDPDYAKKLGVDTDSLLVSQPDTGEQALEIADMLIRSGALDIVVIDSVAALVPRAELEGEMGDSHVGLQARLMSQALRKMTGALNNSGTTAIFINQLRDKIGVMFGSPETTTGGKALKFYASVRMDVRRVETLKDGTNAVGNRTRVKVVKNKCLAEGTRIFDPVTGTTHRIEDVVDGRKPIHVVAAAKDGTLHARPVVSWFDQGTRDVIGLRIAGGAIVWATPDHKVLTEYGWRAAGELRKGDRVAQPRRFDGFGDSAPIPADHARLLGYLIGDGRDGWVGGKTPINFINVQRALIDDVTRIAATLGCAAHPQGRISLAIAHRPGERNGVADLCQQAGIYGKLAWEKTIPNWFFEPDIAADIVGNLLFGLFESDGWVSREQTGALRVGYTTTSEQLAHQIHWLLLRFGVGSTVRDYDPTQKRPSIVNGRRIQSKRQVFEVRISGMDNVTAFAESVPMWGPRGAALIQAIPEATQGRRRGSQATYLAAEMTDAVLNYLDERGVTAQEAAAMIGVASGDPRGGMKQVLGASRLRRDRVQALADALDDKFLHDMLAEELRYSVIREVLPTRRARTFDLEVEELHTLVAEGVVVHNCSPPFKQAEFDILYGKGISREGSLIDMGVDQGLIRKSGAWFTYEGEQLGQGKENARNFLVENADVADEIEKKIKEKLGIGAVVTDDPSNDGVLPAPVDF
Mtb bLac sens – beta-lactam sensitization of Mtb H37Rv; inhibition, % at 25 µM; AID 434955; 0.27% of 330,000 active; M. tuberculosis H37Rv growth with meropenem, percent inhibition;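 also: growth measured after seven days incubation then overnight dye step; 0% = bacteria only wells and 100% = bacteria with antibiotic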
Rv3671c inh – inhibits the M. tuberculosis serine protease Rv3671c; P9WHR9; inhibition, % at 5.96 µM; 0.048% of 320,000 active; AID 2606; in the data active = inhibition above about 38%;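 also: extracellular domain of Rv3671c used as enzyme; 0% = enzyme with DMSO and 100% = no enzyme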
CCHF vOTU inh – blocks the CCHF virus ovarian tumor domain protease. inhibition, % at 11.5 µM. 0.55% of 370,000 active. AID 651958. CCHFV vOTU protease, Pep-AMC fluorescence; in the data active = inhibition above about 30%; also: 0% = vehicle wells with enzyme and 100% = no enzyme wells
Mtb UGM inh – Mtb UDP-galactopyranose mutase inhibition | P9WIQ1 | purified UGM, fluorescence polarization probe displacement | inhibition, % at 10 µM | 0.06% of 320,000 active | AID 504406; in the data active = inhibition above about 10%, passing the limit was not always enough
GFP chromophore – counter-screen: blocks GFP chromophore formation; shares compounds with RecA splice inh; cell-free GFP chromophore formation, fluorescence; EC50, µM; 83% of 2,100 active; AID 434968
The depositor's hits bear a star; nt = no result shown. Unless noted, no rule for the calls is given here.

SMILES | RecA splice inh | Mtb bLac sens | Rv3671c inh | CCHF vOTU inh | Mtb UGM inh | GFP chromophore
CC(C)Oc1cccc(C(=O)C2CCCN(C(=O)c3csnn3)C2)c1 (stereo unspecified) | 52* | -6 | -12 | 3 | -4 | >38
c1ccc(-c2nc(N3CCCCCC3)c3ccccc3n2)nc1 | 32* | 81 | 0 | 7 | 2 | >38
CC(C)CNS(=O)(=O)CC1NCc2cc3c(cc21)OCO3 (stereo unspecified) | nt | nt | nt | -11 | nt | nt
CN(C)CCN=Cc1c(O)n(Cc2ccc3c(c2)OCO3)c(=O)c2ccccc12 | 3 | 3 | -4 | -11 | -3 | nt
O=c1[nH]c(N2CCOCC2)cc2ccccc12 | 69* | -11 | -108 | 5 | 3 | 24*
CC(=O)n1cc(N(C(=O)CCl)c2ccccc2)c2ccccc21 | 86* | 100 | -1 | 9 | -4 | 4.4*
COc1ccc(CC2=CC(=O)c3ccccc3C2=O)cc1 | 77* | 100 | -34 | 3 | -1 | 8.5*
N#CC1=C(N)Oc2n[nH]c(-c3cccs3)c2C1c1ccsc1 (stereo unspecified) | 91* | -6 | -21 | 7 | -1 | 5.4*
CC1(C)CC(=O)C(C2(O)C(=O)NC(=O)NC2=O)=C(O)C1 | 95* | 8 | -131 | 8 | 2 | 2.5*
COC1(OC)C(/C=C/c2ccc(C)cc2)C(C#N)(C#N)C1(OC)OC (stereo unspecified) | 59* | 0 | -12 | -11 | -1 | >38
COc1ccc(-n2c(NC(=O)c3ccc(Br)o3)c(C#N)c3nc4ccccc4nc32)cc1 | 0 | nt | nt | nt | nt | nt
CCc1[nH]nc2c1C(c1ccsc1)C(C#N)=C(N)O2 (stereo unspecified) | 77* | -14 | 4 | -9 | 0 | 26*
CCOC(=O)c1c(NC(=O)CSc2nnc(-c3c[nH]c4ccccc34)n2CCOC)sc2c1CCCC2 | 32* | 1 | -9 | 11 | -3 | >38
CCN(CC)C(=O)CC[C@H]1CC[C@]2(CCCN(CC3CC3)C2)O1 | nt | nt | nt | -1 | nt | nt
CN(C)c1ccc(C(=O)n2nnc3ccccc32)cc1 | 49* | 9 | 0 | 7 | -1 | nt
C[C@H](O)[C@@H]1CN2CCc3ccc(N4CCOCC4)cc3[C@@H]2C[C@@H]1N(C)C(=O)c1cccc(Cl)c1 | nt | nt | nt | -8 | nt | nt
Cc1sc2ncnc(Sc3nnnn3-c3ccccc3)c2c1C | 34* | 64 | -4 | 1 | -2 | 18*
CC1(Cc2cc(Cl)ccc2C(F)(F)F)C(=O)Nc2ccc(-c3ccc(F)c(Cl)c3)cc21 (stereo unspecified) | nt | nt | nt | 20 | nt | nt
COC(=O)[C@]12C[C@H](CC(=O)NCCCN3CCCC3=O)C(=O)N(Cc3cccc4ccccc34)C1=C[C@H](C(C)(C)C)O[C@@H]2C | nt | nt | nt | 12 | nt | nt
c1cc2cn[nH]c2cc1NC1CCCCCC1 | 89* | 12 | -23 | -7 | 1 | 16*
COc1ccc(N2CCCN(CC(=O)Nc3ccc(Cl)cc3)CC2)cc1 | nt | nt | nt | 2 | nt | nt
Cc1nn(Cc2ccccc2)c2c1C(c1ccco1)C(C#N)=C(N)O2 (stereo unspecified) | 55* | -7 | -5 | 6 | -2 | 23*
O=C(NCc1ccco1)c1ccccc1F | -1 | 1 | -3 | -5 | 2 | nt
O=Cc1cccc(Oc2ncccn2)c1 | -3 | 6 | -5 | -11 | 0 | nt
O=C(c1ccc(F)cc1F)N(Cc1ccccn1)CC1CCCO1 (stereo unspecified) | nt | nt | nt | -6 | nt | nt
O=[N+]([O-])c1cnccc1Nc1cccc(F)c1 | 3 | -2 | -3 | 15 | 0 | nt
Cc1ccc(NC(=O)c2nc(S(=O)(=O)Cc3ccccc3)ncc2Cl)cc1 | 66* | 77 | 0 | 15 | -2 | 40*
CC(C)c1[nH]nc2c1C(c1ccco1)C(C#N)=C(N)O2 (stereo unspecified) | 64* | 3 | 5 | 3 | 2 | 29*
Cc1ccc(/C=N/Nc2nc(C)cc(C)n2)cc1 | -2 | 4 | -1 | -6 | 4 | nt
C/C(=N\NC(=O)CSc1nnc(-c2ccccc2)n1-c1ccc(C)cc1)c1ccc(-c2ccccc2)cc1 | nt | nt | nt | 0 | nt | nt
